Results taken from ChEMBL document CHEMBL3988442, “University of Dundee, Small-Polar-MMV Screening Library” (2021).
Screen size: about 53,000 compounds; about 900 (1.7%) showed an effect of 50% or more. What follows is part of a selection rich in strong results, with near analogues and random picks from the rest.

These molecules were tested on Mycobacterium tuberculosis (assay: Cornell - Phenotypic assay to identify agents that inhibit growth of Mycobacterium tuberculosis). Details: 10 mM as filed; unlikely as a test dose.
Type: functional
Design: scale not given: direction of the effect not stated beside the values

SMILES	Percent Effect [%]
CN(Cc1ccco1)[C@@H]1CN(C(=O)C2CCOCC2)C[C@@H]2CCCO[C@@H]21.O=C(O)C(F)(F)F	-2.901
CN(Cc1noc(C(C)(C)C)n1)Cc1ccccc1N1CCCCC1	2.184
COCCOc1ccc(NCc2cccc3cn[nH]c23)cn1	0.8667
Cc1cc(NC2CCCN(Cc3ccc(F)cc3)C2)n2nc(C)cc2n1 (stereo not drawn)	55.74
Cc1nn(C)c(N(C)C)c1CNC1CCCCNC1=O (stereo not drawn)	63.11
O=C(c1cnccn1)N1CC(S(=O)(=O)c2ccc(Cl)cc2)C1	17.17
O=C(c1cnc(O)c(Cl)c1)N1CCCC(c2nccs2)C1 (stereo not drawn)	-10.54
COc1ccccc1C(=O)N1CCOC2(CCCN(C(C)=O)C2)C1 (stereo not drawn)	23.26
Cn1ncc2c(NCCn3cccc3)nc(C3CCCC3)nc21	23.68
Cc1cc(C)nc(Nc2nccnc2C2CCCN(C(CO)CO)C2)n1 (stereo not drawn)	36.66
CN(C)C(=O)C1CN(Cc2ccc(C#N)cc2)c2ccccc2O1 (stereo not drawn)	104.5
CSc1cccc(CN(C)C(=O)c2cccc(C3CCCNC3)c2)c1 (stereo not drawn)	36.25
CNc1cc(CCNC(=O)CC(C)C)nc(-c2ccccn2)n1	53.37
Cc1cc(C)n(CCCNC(=O)C(C)NC(=O)c2ccccc2Cl)n1 (stereo not drawn)	-13.3
COCCN1CCN(Cc2cccc(C(=O)N(C)C)c2)CC1	-27.32
Cc1cc(NC(=O)c2ccc(C)c(F)c2)[nH]n1	32.04
CC(C)(C)C(=O)N1C[C@@H](F)[C@@H](OCc2nc3ccccc3o2)C1	16.14
Cc1nc(CNCC2CN(C)CCO2)cs1 (stereo not drawn)	0.5218
c1ccc(Cc2nc(CNCCn3cccn3)cs2)cc1	73.18
Cc1cc(C)c(CNC(=O)NCC(O)c2ccccc2F)c(=O)[nH]1 (stereo not drawn)	-14.22
CN(CC(=O)NC1(C)CCS(=O)(=O)C1)Cc1ccc(Br)cc1 (stereo not drawn)	-6.576
Cc1nn(C)cc1S(=O)(=O)N[C@@H]1CC[C@@H](n2ccnc2C)[C@@H]1O	-21.64
CC(C)CC(C)NC1CCN(c2cccc(-c3cscn3)c2)CC1 (stereo not drawn)	2.317
Cc1n[nH]c(C2CN(CC(=O)NCCC3=CCCCC3)CCO2)n1 (stereo not drawn)	-4.775
O=C(O)c1cc(NS(=O)(=O)c2ccccc2F)ccc1N1CCSCC1	-53.64
Cc1nc(N2CCOCC2)nc2c1CCN(Cc1cccnc1)CC2.O=C(O)C(F)(F)F	26.93

SMILES	Percent Effect [%]
COCc1cc(N(C)Cc2c(C)nn(C)c2C)n2nccc2n1	-21.67
c1cnc2[nH]c(C3CCCC3)c(CN3CCOCC3)c2c1	24.1
COc1ccc(CNC(=O)CNc2cc3c(cc2Cl)OCCO3)cc1	-25.81
Cc1nn(C)c(N(C)C)c1CNCC(O)c1ccccc1 (stereo not drawn)	-2.094
NC(=O)C1CCCN(c2ccc(CNC(=O)c3csnn3)cc2)C1 (stereo not drawn)	-20.12
Cn1ccnc1CN1CCC2(CCC(=O)N2CCN2CCCC2)CC1.O=C(O)C(F)(F)F.O=C(O)C(F)(F)F	19.98
CCc1cc(-c2ccnc3c2ccn3C)nc(N2CCOCC2)n1	3.05
Cn1cc(CNc2nc3cc(Cl)ccc3n2C)cn1	16.71
COc1ccc2c(c1)C(=O)N(C)C1(CCN(C(=O)OC(C)(C)C)CC1)N2	105.8
Cc1nn(C)cc1NC(=O)CN1CCC(Oc2cnccn2)CC1	11.01
Fc1ccccc1CC1CCN(Cc2ccccn2)CC1	29.36
Cc1nnc(CN(Cc2ccc3c(c2)OCO3)C2CCCCC2)o1	52.33
CN(CC(=O)NC(Cc1ccsc1)c1cccnc1)Cc1ccccn1.Cl (stereo not drawn)	-48.97
CCn1nc(C)cc1C(=O)NCc1cc(N(C)C)nc2ccccc12	34.42
CN[C@@H]1CCC[C@@H](Oc2ccccc2Oc2ccc(C)cc2)[C@@H]1O	74.11
Cc1ccc(OCc2nc(CNCCn3cccn3)cs2)cc1	44.09
COCCC(=O)NCc1ccc(-c2ncncc2C(=O)N(C)C)cc1	32.24
CCOCCCn1c(NC(=O)c2ccc(C)nc2)nc2ccccc21	49.04
Cc1ccc(-c2nc(CN3CC(n4nc(C)cc4C)C3)no2)cc1	102.5
CCc1nnc(Nc2cc(C)nc(C3CN(C(=O)C(C)C)CCO3)c2)s1 (stereo not drawn)	1.783
CC(C)c1cc(C(=O)O)nc2[nH]c(=O)[nH]c(=O)c12	12.95
COC(=O)c1sccc1S(=O)(=O)N1CCC(Oc2cccnn2)CC1	10.5
CC(Cn1cccn1)NCc1csc(-c2ccsc2)n1 (stereo not drawn)	13.88
Cc1cnc(-c2nc(O)c3c(n2)CN(C(=O)CC2CCCC2)CC3)cn1	2.725
CCn1nc(C)c(CNC(=O)c2nnc3ccccc3n2)c1C	7.838
Cc1cc(NC(=O)c2ccc(N3CCOCC3)cc2)[nH]n1	29.03

SMILES	Percent Effect [%]
CCC(Nc1ccc(CCN2CCOCC2)cc1)C(N)=O (stereo not drawn)	-19.51
COC(=O)CCc1c(C)nc2cc(O)nn2c1C	-35.79
CC(Cn1cccn1)NC(=O)Nc1ccc(N(C)C)nc1 (stereo not drawn)	-5.183
Cc1ccc(OCCC(=O)N2CCN(c3cnccn3)CC2)cc1C	39.73
Cc1ccc(C(=O)N2CCSCC2)cc1NC(=O)NCCO	4.458
COc1cccc([C@@H]2CCN(Cc3cn(C)c4ccccc34)C[C@H]2O)c1	-6.919
CC(CC(=O)NS(C)(=O)=O)C1CCCCC1 (stereo not drawn)	-16.66
O=C(c1nnn(-c2ccc(C(F)(F)F)cc2)n1)N1CC(O)C1	30.38
COC(=O)Cc1cn2cc(C(F)(F)F)ccc2n1	-22.96
COc1cccc(CN2CCCC(Cn3nc(C)nc3C)C2)c1 (stereo not drawn)	16.57
Cc1cccnc1NC(=O)CC1(Cn2cnnn2)CCCCC1	1.711
CC(C)(C)NS(=O)(=O)c1cc(NC(=O)C2CC2)ccc1F	50.55
Cc1ccc2nnc(C(=O)NCC3CCCC3)nc2c1	99.7
CCN(CC1CCCO1)C(=O)Nc1cc(OC)c(OC)cc1C (stereo not drawn)	69.91
CS(=O)(=O)N1CCN(c2ccnc(N3CCCC3)n2)CC1	7.415
CC(Nc1nc(-c2ccccc2)nc2c1CCNCC2)c1cccnc1 (stereo not drawn)	76.64
O=C(NCCNc1cc(-n2cccc2)ncn1)c1cccs1	57.48
COCCn1ccc2c(NC(=O)c3n[nH]c4c3CCCC4)cccc21	70.2
Cc1ccc(CN2C[C@H](OCC3CCOCC3)[C@H]3COC[C@H]32)o1.O=C(O)C(F)(F)F	-26.82
Cc1nnc(C(C)N2CCc3[nH]c4ccc(Cl)cc4c3C2)o1 (stereo not drawn)	34.8
O=C(Nc1ccnc(OC2CCOC2)c1)c1ccc(F)cc1Cl (stereo not drawn)	1.296
Fc1cccc(N2C[C@H]3CCN(c4cccnc4)C[C@H]3C2)c1.O=C(O)C(F)(F)F	50.35
COc1cccc(C2C3=C(COC3=O)Nc3[nH]nc(C)c32)c1O (stereo not drawn)	-49.1
Cc1cnc(NC(=O)c2csc(NCC(C)C)n2)s1	60.38
O=C(O)C(F)(F)F.c1cncc(C2CC3(CCN(c4cnccn4)CC3)c3ccccc32)c1 (stereo not drawn)	50.88
O=C(O)Cn1nc(-c2ccccc2F)ccc1=O	3.999

SMILES	Percent Effect [%]
CC1CN(c2ccc(NC(=O)Cn3cccn3)cc2)CCO1 (stereo not drawn)	-5.599
O=C(NCc1cccnc1)c1nc2c(s1)CCCN2C(=O)C1CC1.O=C(O)C(F)(F)F	6.625
CC(=O)N1CCC(CCc2ccnc(NC(=O)c3ccccn3)c2)CC1	-18.95
CC(=O)N1CCC(c2nc(C)cc(-c3ccccc3C(=O)O)n2)CC1	-42.06
CC(C)c1noc(CCCC(=O)Nc2cccc(F)c2)n1	-20.44
CN(Cc1ccncn1)c1nccc(CCC(F)(F)F)n1	-20.7
CCn1ccnc1CN(C)C(C(=O)O)c1ccc(C(C)(C)C#N)cc1 (stereo not drawn)	-8.491
COc1ccccc1C(=O)N1CCC(Nc2ccc(C)nn2)CC1	2.292
Cc1ccc(-c2ccc(Cl)nn2)cc1S(N)(=O)=O	6.758
O=C(NCCNc1ncccn1)C1CCN(C(=O)NC2CC2)CC1	-5.946
CS(=O)(=O)c1cnc(N2CCCC2)nc1C1CCN(C(=O)C2CC2)CC1	60.16
O=C1NCC2(CCCN(C(=O)CCn3cnc4ccccc43)CC2)O1 (stereo not drawn)	-0.9742
COc1ccccc1CCN1CCCC(CN(C)Cc2ccc(C)o2)C1 (stereo not drawn)	14.72
Cc1cc(C2CCCCN2C(=O)c2ccsc2)nc2nccn12 (stereo not drawn)	-13.93
CCC(C)(C)n1nnnc1C(c1cccs1)N1CCc2ccccc21 (stereo not drawn)	26.96
Cn1nc(Br)c2c(NCCCS(N)(=O)=O)ncnc21	24.15
CC(C)c1cc(CN2CCNCC2)no1	107.4
CC(=O)N1CCC[C@@H](NCc2ccc(F)cc2)[C@@H]1c1ccc(C)s1	1.669
NC(=O)C1CCN(c2nccc(-c3c[nH]nc3C3CCCCC3)n2)CC1	12.19
CC(C)OCCCNC(=O)CN1CCN(c2nccs2)CC1	4.56
Cc1cc(N(C)CCC(O)c2ccccc2)n2nccc2n1 (stereo not drawn)	-28.51
COc1ccc(CC(=O)NCCCc2nnc3nc(C)cc(C)n23)cc1	-52.99
CC(C)(C#N)C(=O)Nc1nccn1Cc1ccc(Br)cc1	15.16
CCc1ccc(CN(C)c2cc(COC)nc3ccnn23)cc1	59.92
COc1ccc(CC(=O)Nc2c(C)nc(N3CCOCC3)nc2C)cc1	3.579
